# Sampled rows, rich in hits. Any-hit rate of the full collection: about 6.9%.
# SKKanGAS inh: inhibitors of SKKanGAS S. pyogenes growth in kanamycin (SK-promoter or general growth effect); BacTiter-Glo, 6 h; inhibition, % at 7.5 µM; 300,000 compounds, 1.3% hits;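 active = mean replicate score, as percent of positive control median, at least 50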;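 note: strain carries kanamycin resistance gene driven by streptokinase promoter and grows in 40 µg/ml kanamycin; loss of luminescence reflects streptokinase promoter inhibition or plain growth inhibition; 0% = median of DMSO wells and 100% = positive control at its reference dose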
# Beta cell apopt: beta cell apoptosis inhibition. INS-1E cytokine-induced death, ATP luminescence, 48 h; percent of positive-control rescue, neutral wells zero. 300,000 compounds, 0.8% hits. protection from apoptosis, % (no concentration beside the values). AID 435005;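 active = Every replicate reaches about 75%, or at least half do and their mean reaches it too, limit read from the data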;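 note: 0% = cytokine-treated negative control wells and 100% = positive control rescue; higher means more ATP so stronger rescue from cytokine killing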
# MPTP block: inhibitors of mitochondrial permeability transition pore; isolated mouse mitochondria, Ca2+ swelling absorbance, 30 min; inhibition, % at 10 µM; 360,000 compounds, 1.4% hits; AID 602449;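 active = inhibition of 50% or more, scaled per plate between neutral and stimulator controls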;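 note: 0% = DMSO wells given calcium and 100% = 1 mM EGTA wells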
# GRIN3A LBD mod: modulators (binders) of human NR3A ligand-binding domain; 340,000 compounds, 2.5% hits; Tm shift relative to glycine control, % at 25 µM; NR3A LBD differential scanning fluorimetry, Tm shift; 0% = protein alone, 100% = glycine-bound protein;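 active = melting temperature shift of at least 10% of the positive control shift, at one fixed dose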
# Mdm2 MdmX PPI: human Mdm2/MdmX binding inhibition; SaOS-2 split-luciferase Mdm2/MdmX complementation, luminescence; 330,000 compounds, 3% hits; inhibition, % at 8 µM; AID 485346;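 active = inhibition of at least 50% at 8 µM in the primary screen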
# Target sequence (O15151 whole entry, looked up): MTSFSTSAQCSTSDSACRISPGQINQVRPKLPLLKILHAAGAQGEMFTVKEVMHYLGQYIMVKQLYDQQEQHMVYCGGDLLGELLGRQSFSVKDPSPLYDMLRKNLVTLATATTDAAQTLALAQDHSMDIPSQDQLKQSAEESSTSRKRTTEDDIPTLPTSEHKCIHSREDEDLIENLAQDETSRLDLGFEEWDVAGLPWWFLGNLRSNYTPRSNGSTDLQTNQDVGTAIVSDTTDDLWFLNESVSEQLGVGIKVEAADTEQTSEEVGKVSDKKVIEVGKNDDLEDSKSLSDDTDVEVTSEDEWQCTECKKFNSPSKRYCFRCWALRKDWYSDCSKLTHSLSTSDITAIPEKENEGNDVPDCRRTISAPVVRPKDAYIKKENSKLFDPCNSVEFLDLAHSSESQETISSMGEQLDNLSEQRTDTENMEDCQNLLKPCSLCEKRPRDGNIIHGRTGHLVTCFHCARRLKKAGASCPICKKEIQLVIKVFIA
# Target sequence (Q00987 whole entry, looked up): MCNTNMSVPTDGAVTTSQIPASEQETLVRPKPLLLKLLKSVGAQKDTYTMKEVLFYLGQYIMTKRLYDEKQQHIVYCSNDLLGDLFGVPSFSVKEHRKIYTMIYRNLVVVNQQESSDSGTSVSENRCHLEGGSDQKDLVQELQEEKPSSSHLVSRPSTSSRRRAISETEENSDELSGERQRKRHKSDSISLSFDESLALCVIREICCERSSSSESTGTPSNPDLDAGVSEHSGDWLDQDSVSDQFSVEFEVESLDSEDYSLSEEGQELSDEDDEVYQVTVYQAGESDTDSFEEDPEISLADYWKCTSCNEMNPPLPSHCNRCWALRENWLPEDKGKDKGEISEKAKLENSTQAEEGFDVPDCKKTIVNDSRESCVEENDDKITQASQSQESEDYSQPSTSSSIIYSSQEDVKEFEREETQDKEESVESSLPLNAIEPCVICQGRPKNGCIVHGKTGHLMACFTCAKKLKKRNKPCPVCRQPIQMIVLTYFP
# CSC inhib: cancer stem cell inhibition; 300,000 compounds, 1.1% hits; cancer stem cell-like cells viability, luminescence; inhibition, % at 7.5 µM; in the data active = inhibition above about 75%; tested in HMLE shEcad cells
# Mdm2-MdmX conf: confirmation of human Mdm2/MdmX interaction inhibitors | shares compounds with Mdm2 MdmX PPI | 10,000 compounds, 55% hits | inhibition, % at 8 µM | AID 489028 | Mdm2-MdmX binding, luminescent assay; in the data active = inhibition above about 40%
# FLuc counter: full-length luciferase inhibition in Mdm2/MdmX counter-screen; shares compounds with Mdm2 MdmX PPI; 6,200 compounds, 77% hits; SaOS-2 full-length luciferase counterscreen, luminescence; inhibition, % at 8 µM;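 active = mean inhibition at 8 µM reaching about 37%, which flags the compound as non-specific, limit read from the data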;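 note: p53-null SaOS-2 cells with luciferase driven by a doxycycline-inducible promoter; compound on cells about two nights before reading with doxycycline added after day one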
# Active calls of the source: *; x = no result shown; + = active, no number.
SMILES,SKKanGAS inh,Beta cell apopt,MPTP block,GRIN3A LBD mod,Mdm2 MdmX PPI,CSC inhib,Mdm2-MdmX conf,others
CCOc1ccccc1NS(=O)(=O)c1ccc(-c2cnc(C3CC3)o2)cc1,-13,45,1,1,73*,17,56*,FLuc counter=117*
O=C(COC(=O)c1ccc2c(c1)OCO2)NC1CCCCC1,x,-12,-1,2,3,-8,x,
CCOC(=O)c1ccc(NC(=O)COc2ccccc2CNCCc2ccccc2)cc1,-1,22,16,-3,63*,-6,16,
CCOc1cc(CNCCO)cc(Br)c1OCc1ccc(Cl)cc1Cl,14,31,-2,-2,100*,148*,50*,FLuc counter=26
COc1cc(C(=O)Nc2ccc3c(c2)N(C(=O)CCN(C)C)c2ccccc2CC3)cc(OC)c1OC,-2,1,2,0,61*,-2,41*,FLuc counter=100*
COc1ccccc1/C=C/C(=O)OCC(=O)c1cc(C)n(C)c1C,x,0,-2,0,-2,-5,x,
O=[N+]([O-])c1ccc2ncnc(N3CCN(Cc4ccc5c(c4)OCO5)CC3)c2c1,3,16,10,0,74*,-13,65*,FLuc counter=24
O=[N+]([O-])c1ccc(Sc2nnnn2-c2ccccc2)nc1,-6,x,x,2,61*,x,47*,FLuc counter=79*
O=C(Cc1ccc(Cl)cc1)Nc1cccnc1Cl,x,x,0,x,x,x,x,
NC(=O)[C@H]1CC2(CC(c3cccc(NC(=O)CC(c4ccccc4)c4ccccc4)c3)=NO2)CN1C(=O)CC(c1ccccc1)c1ccccc1 (stereo not given in full),40,-3,1,17*,68*,13,52*,FLuc counter=57*
CCC[C@@H](CN[C@@H](CNC)C(C)C)NCCCCc1ccccc1,4,10,1,-2,97*,23,91*,FLuc counter=21
COc1ccc(-c2nc3c(c(SCC(=O)N4CCOCC4)n2)Cc2c(CO)cnc(C)c2O3)cc1,12,3,0,-1,58*,8,28,
CCOc1ccccc1Nc1nnc(SC(C)C(=O)Nc2nc(-c3ccccc3)cs2)s1 (stereo not given),1,5,-1,3,86*,24,79*,FLuc counter=35
O=C(NNc1nc(-c2ccccc2)cs1)c1cccs1,22,-1,1,-11,37,21,x,
O=C(NN1CCOCC1)c1cc(-c2ccc(Br)cc2)nc2ccccc12,-15,-11,8,-3,0,-10,x,
COC(=O)c1c(NC(=O)c2ccccc2N(C)S(=O)(=O)c2ccccc2)sc2c1CCCC2,17,x,0,2,x,x,x,
CCOc1cc(N2CCOCC2)c(OCC)cc1NC(=O)c1cccc(S(=O)(=O)N2CCOCC2)c1,x,3,1,-1,-19,18,x,
Cn1c(/C=C/c2ccc(Cl)cc2)c([N+](=O)[O-])c(=O)n(C)c1=O,2,-5,0,0,64*,57,44*,FLuc counter=37*
CCNC(=O)N1CCN(CCCC(c2ccc(F)cc2)c2ccc(F)cc2)CC1,x,-4,25,1,16,-7,x,
C=C(C)CNC(=S)NNC(=O)CCn1c2ccc(Cl)cc2c2cc(Cl)ccc21,74*,5,10,27*,54*,102*,18,
O=S(=O)(N(Cc1ccccc1)[C@H](CO)Cc1ccccc1)N(Cc1ccccc1)[C@H](CO)Cc1ccccc1,x,0,6,-1,36,x,x,
CC(=O)N1CCN(c2ccc(NC(=O)c3ccc([N+](=O)[O-])o3)cc2Cl)CC1,24,-2,0,-2,69*,11,68*,FLuc counter=27
Clc1ccc(CN2CCc3c([nH]c4ccccc34)C2)cc1Cl,19,10,-2,-1,96*,124*,39,FLuc counter=48*
O=C(NC1CCSc2ccccc21)c1cccc(OC(F)F)c1 (stereo not given),0,1,-1,-2,-30,-14,x,
O=C(NNC(=O)c1cccnc1SCc1cccc([N+](=O)[O-])c1)c1ccccn1,75*,x,-3,18*,55*,x,79*,FLuc counter=21
SMILES,SKKanGAS inh,Beta cell apopt,MPTP block,GRIN3A LBD mod,Mdm2 MdmX PPI,CSC inhib,Mdm2-MdmX conf,others
COc1ccc(-c2coc3cc4oc(=O)cc(C)c4cc23)cc1F,-14,12,-2,8,71*,-11,46*,FLuc counter=105*
COc1ccc(-c2oc3ncnc(NCCCN4CCOCC4)c3c2-c2ccc(OC)cc2)cc1,21,0,-1,1,60*,20,31,
CCCCn1c(CCl)nc2cc(S(=O)(=O)N3CCOCC3)ccc21,x,-2,-1,0,88*,-12,53*,FLuc counter=30
COc1ccc(Nc2nc(OC)nc(OC)n2)cc1,-2,x,-2,-6,-3,-5,x,
O=[N+]([O-])c1cc([N+](=O)[O-])c(Oc2cccc3ccccc23)cc1NN1CCCCC1,x,x,7,-1,x,x,x,
O=S(=O)(c1ccc(N2CCOCC2)nc1)N(Cc1ccccn1)Cc1ccccn1,0,-6,2,2,20,-5,x,
CCCNC(=O)C1(C)CCCN(C(=O)c2c(F)ccc(C)c2F)C1 (stereo not given),x,x,0,x,x,x,x,
O=C(O)c1ccccc1N=Cc1c(O)n(-c2nccs2)c(=O)c2ccccc12,-10,1,0,-4,16,0,x,
COc1cc(C=C2CN(C)C(=O)C2=O)ccc1O,x,x,17,x,x,x,x,
COCOCCn1cc(CN2CCS(=O)(=O)N(Cc3ccc(-c4cccc(N(C)C)c4)cc3)C(C(C)C)C2=O)nn1 (stereo not given),x,x,-2,x,x,x,x,
O=C(COC(=O)c1nc(Cl)c(Cl)c(Cl)c1Cl)c1ccc[nH]1,-13,x,-2,0,73*,12,32,
COc1cc(C(=O)O/N=C(\N)Cc2ccc([N+](=O)[O-])cc2)cc(OC)c1OC,1,12,0,0,85*,30,70*,FLuc counter=70*
C/C=C/c1ccc(OCC(=O)N2CCc3cc(OC)c(OC)cc3C2)c(OC)c1,-3,0,0,0,-11,-4,x,
